Here are results for 102 compounds from PubChem BioAssay AID624404 (Broad Institute, 2012).

Screen size: about 1,800 compounds; about 710 (39%) were called active. Another 28% or so got no clear call; they are omitted. The list is a sample of the results. Entries with a potency or affinity are not part of this list. A number with no mark means an inactive call.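 Rule for the calls: active = luciferase signal rise whose fitted curve crosses a set activity limit at or below the top valid tested dose; inconclusive = flat fit with 30 to 70% rise, or poor fit; inactive = signal falling, flat within 30%, or crossing above top dose.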

The test is described as follows: luciferase activators in glycosylation-insensitive reporter cells, dose response, counter-screen for N-linked glycosylation inhibitor project, D54 LucT cells, luminescence, cherry pick (AID 624404).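 Note: 0% = median neutral control signal and 100% = twice that signal.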 As to conditions: D54 LucT luciferase reporter counterscreen, 24 h; series mostly up to 19.5 µM; activity increase (luciferase signal): at the top concentration. On the technique in general: A counterscreen serves to expose hits that act by an unwanted route or on another target.
As for `CC(C)c1ccc(NC(=O)[C@@H](NC(=O)N2CC(=O)Nc3ccccc32)C(C)C)cc1`, the “activity increase (luciferase signal)” value is 49.1%. Under `O=C(CNC(=O)N1CC(=O)Nc2ccccc21)NCCCc1ccccc1` stands 37.6%.

As for `Cn1ncc2c(O/N=C(\N)c3ccc(C(F)(F)F)cc3)ncnc21`, the “activity increase (luciferase signal)” value was 9.8%. With `CC(/C=N/NC(=O)c1cc(-c2ccc(C)s2)[nH]n1)=C\c1ccccc1`, the “activity increase (luciferase signal)” value is 57%.

`CN(C)CCCN1C(=O)c2cccc3cccc(c23)C1=O`: the “activity increase (luciferase signal)” value was 66.1%. As for `Cc1cc(NC(=O)COC(=O)c2ccc(S(=O)(=O)N3CCCc4ccccc43)cc2)no1`, the figure is -2.94% [at 5 µM]; as for `CCOc1ccccc1C1CC(=O)Nc2cc3c(cc21)OCCO3` (configuration not stated), -7.85%.

In the case of `CCOC(=O)Cc1csc(/N=C/c2c(O)n(-c3ccc(C)c(C)c3)c(=O)c3ccccc23)n1`, the “activity increase (luciferase signal)” value was 48.7%. Regarding `Cc1cc(O)c(NC(=O)c2cc([N+](=O)[O-])ccc2Cl)cc1C`, the “activity increase (luciferase signal)” value was 5.97%. For the compound `CC(=O)Nc1sc(C)c(C)c1C(=O)OCC(=O)N(CC(C)C)c1c(N)n(Cc2ccccc2)c(=O)[nH]c1=O`, the “activity increase (luciferase signal)” value is -15.8%.

For the compound `CC(=O)Nc1sc(C)c(C)c1C(=O)OCC(=O)Nc1cccc(C)c1`, the “activity increase (luciferase signal)” value is 35.9%. As for `O=C1c2cccc3cccc(c23)C(=O)N1CC1CCN(CC(O)COCc2ccc3c(c2)OCO3)CC1` (configuration not stated), the figure is -18.8%; as for `CN(C)c1ccc(C(C[N+](=O)[O-])c2c(N)n(C)c(=O)n(C)c2=O)c(F)c1C#N` (configuration not stated), -29.9%. Under `Cc1ccc(-c2cnc(C3CC3)o2)cc1S(=O)(=O)Nc1ccccc1` stands 28.3%. Under `CCNc1ccc(Br)cc(C(=O)/C=C/c2ccc(Cl)cc2)c1=O` stands -4.89%. Regarding `COc1ccc(Oc2ccc(/C=C/C(=O)c3cccc(OC)c3)cc2[N+](=O)[O-])cc1`, the “activity increase (luciferase signal)” value is -28.9%.

`Cc1[nH]nc2c1C(c1cccc(O)c1)C1=C(CC(C)(C)CC1=O)N2` (configuration not stated): the “activity increase (luciferase signal)” value is -7.35%. For `COc1ccc(CCn2c(=N)c(C(=O)NCc3ccco3)cc3c(=O)n4ccccc4nc32)cc1OC`, the “activity increase (luciferase signal)” value was -3.36%. As for `Cc1cc(NC(=O)CSc2nc(-c3ccco3)cc(C(F)(F)F)n2)no1`, the figure is 26.8%; as for `O=C(NCCc1ccc(F)cc1)c1coc(=O)c(Br)c1`, 14.3%.

For the compound `Cc1cccc2[nH]c3c(N4CCC5(CC4)OCCO5)ncnc3c12`, the “activity increase (luciferase signal)” value was 17%. Under `COC(=O)c1cc(=O)n(Cc2ccc3c(c2)OCO3)c(=Nc2ccc(F)c(Cl)c2)s1` stands -55.3%; under `COc1ccc(CNC(=O)C2Cc3c(-c4ccc5c(c4)OCO5)ccnc3O2)cc1OC` (configuration not stated), 41.1%. With `COc1ccc(-c2nc3c(C(=O)NCCN(C)C)cccc3c3ccccc23)cc1`, the “activity increase (luciferase signal)” value was 22.2%. Under `COc1cccc2nc3c(C(=O)NCCN(C)C)cccc3cc12` stands -3.74%. Take `CCN(c1ccccc1)S(=O)(=O)c1ccc(C(=O)NC2CCN(Cc3ccccc3)CC2)cc1`: the “activity increase (luciferase signal)” value is -0.543%. As for `Nc1nc(=S)c2ncn(C3OC(CO)C(O)C3O)c2[nH]1` (configuration not stated), the figure is 23.6%; as for `COC(=O)c1ccc(S(=O)(=O)N2CCc3ccccc32)cc1`, 47.4%; as for `COC(=O)Nc1ccc(S(=O)(=O)N2CCCc3ccccc32)cc1`, -15.6%.

On to `O=C1CCCN1c1ccc(S(=O)(=O)Nc2ccc3c(c2)OCCO3)cc1`, for which the “activity increase (luciferase signal)” value was 35.6%. As for `Cc1nc([N+](=O)[O-])c(Sc2nc3ccccc3[nH]2)n1Cc1ccccc1`, the figure is 19.7%. As for `COc1ccc(OC)c(NS(=O)(=O)c2ccc(SC)cc2)c1`, the figure is 16.3%; as for `O=C1/C(=C/c2ccccc2)CCc2ccc(Cl)nc21`, 29.5%. As for `c1cc2c3c(cccc3c1)C(N1CCCCC1)=N2`, the figure is -6.38%; as for `Nc1c(N(CCC2=CCCCC2)C(=O)COc2ccc(F)cc2Cl)c(=O)[nH]c(=O)n1Cc1ccccc1`, -73.5%; as for `COc1ccc(-c2cc(C(F)F)n3ncc(C(=O)N4CCc5ccccc54)c3n2)cc1`, -4.74%.

Take `O=c1cc(-c2ccccc2)[nH]n1-c1nc2ccccc2[nH]1`: the “activity increase (luciferase signal)” value was -17.5%.

Regarding `CCCCCc1ccc(OCCC[n+]2ccccc2)c(CCCCC)c1`, the “activity increase (luciferase signal)” value was -63.6%. Under `Cc1cnc(C(=O)OCC(=O)NC2CCCCCCC2)cn1` stands 49.4%.

Regarding `NC(=O)[C@H]1CC2(CC(c3cccc(NC(=O)COc4ccc(Cl)cc4)c3)=NO2)CN1C(=O)C(c1ccccc1)c1ccccc1` (some centres not stated), the “activity increase (luciferase signal)” value was -31.4%.

For `O=C(N/N=C\c1cccnc1)c1cc(-c2ccccc2)nc2c(Cl)cccc12`, the “activity increase (luciferase signal)” value was -40.5%. For the compound `COc1ccc(NC(=O)c2nc(C)c(C3(C)CC(c4ccccc4)=NO3)s2)cc1` (configuration not stated), the “activity increase (luciferase signal)” value was 21.9%. Consider `CCOC(=O)c1c(C)nc2sc3c(=O)n(-c4ccc(C)cc4)cnc3c2c1-c1ccc(OC)cc1`, for which the “activity increase (luciferase signal)” value is 1.25%. Under `CCOC(=O)C1=C(Cc2ccc(F)cc2)C(=O)c2ccccc2C1=O` stands 39%.

On to `COC(=O)c1ccccc1NC(=O)Cn1nnc(-c2ccc(OC)cc2)n1`, for which the “activity increase (luciferase signal)” value was 41%. Under `COc1ccc(Cn2c(=O)cc(N)n(-c3ccccc3C)c2=O)cc1` stands 45.7% [at 5 µM]. As for `CC(C)CN(C(=O)COC(=O)CCSc1ccc(Cl)cc1)c1c(N)n(Cc2ccccc2)c(=O)[nH]c1=O`, the figure is 0.545%. As for `CCOc1ccc(OCC(=O)N(CCC2=CCCCC2)c2c(N)n(Cc3ccccc3)c(=O)[nH]c2=O)cc1`, the figure is -36.8%; as for `COc1ccc(-c2cc(-c3ccccc3)c(C#N)c(S(C)=O)n2)cc1` (configuration not stated), -12.6%; as for `Cc1cc(Br)cc2c(C(=O)Nc3c(C)n(C)n(-c4ccccc4)c3=O)cc(-c3cccs3)nc12`, 22.6% [at 5 µM].

Turning to `CCCn1c(CN2CCN(C(=O)OCC)CC2)nc2cc(NC(=O)CC)ccc21`, the “activity increase (luciferase signal)” value was 23%. Under `CN1CCN(CC(=O)Nc2cc(N(C)C)nc3ccccc23)CC1` stands 15.8%; under `CC(C)(C)NCC(O)CON=C1c2ccccc2-c2ccccc21` (configuration not stated), -11.5%. Take `Cc1ccccc1OCCOC(=O)c1c(-c2ccccc2)noc1C`: the “activity increase (luciferase signal)” value was 5.79%.

In the case of `Cc1ccc(-c2cc(C(F)F)n3ncc(C(=O)N4CCc5ccccc54)c3n2)cc1`, the “activity increase (luciferase signal)” value is -8.28%.

For `CC(C)Oc1ccccc1C1CC(=O)Nc2cc3c(cc21)OCO3` (configuration not stated), the “activity increase (luciferase signal)” value was 13%. Turning to `CCOc1cccc2sc(Nc3nc4ccc(NC(C)=O)cc4s3)nc12`, the “activity increase (luciferase signal)” value was -31.6%. Under `Cc1cc(C)c2c(N)c3ccccc3nc2n1` stands 3.64%; under `CCc1ccc2nc3nc(C)cc(C)c3c(N)c2c1`, -2.78%. As for `COC(=O)C1=C(C(=O)OC)[C@@H]2N(Cc3ccccc3)c3ccccc3[C@@]23C[C@@H](C(=O)OC)N(C(=O)c2cc(C)oc2C)C3=N1`, the figure is 2.73%; as for `C=CCN1c2ccccc2[C@]23C[C@@H](C(=O)OC)N(C(=O)c4ccc(Br)cc4)C2=NC(C(=O)OC)=C(C(=O)OC)[C@H]13`, -7.77%; as for `CCCOC(=O)c1[nH]c2c(c1C)C(=O)CC(c1cccs1)C2` (configuration not stated), -7.69%. As for `COc1cc2c3c(cccc3c1)C(=O)N(CCN1CCCC1)C2=O`, the figure is 0.522%; as for `COc1cc(/C=C2/C(=O)N(C)C(=S)N2C)ccc1OCc1cccc(F)c1`, -47.8%; as for `COc1ccc(/C=C2\SC(=S)N(CCC(=O)NC3CCCC3)C2=O)cc1OC`, -13.3%. As to `Cc1ccc(C)c(N2CCN(S(=O)(=O)c3ccc(-c4ccc(=O)[nH]n4)o3)CC2)c1`, the “activity increase (luciferase signal)” value is 13.6%. Under `CC(=O)Nc1cccc(-c2ccnc3c2CC(C(=O)NCc2ccc(F)c(F)c2)O3)c1` (configuration not stated) stands 4.2%; under `CC(=O)c1cccc(-c2ccnc3c2CC(C(=O)NCc2cccs2)O3)c1` (configuration not stated), 31.3%. Under `CC1(C(=O)NCc2cccs2)Cc2c(-c3ccc(C(N)=O)cc3)ccnc2O1` (configuration not stated) stands 13.2%; under `Cc1ccc(CNC(=O)Cc2ccc(-n3c(=O)[nH]c4ccsc4c3=O)cc2)cc1`, -2.38%. In the case of `COc1cc(C2CC(=O)Nc3cc(C)c(C)cc32)cc(OC)c1OC` (configuration not stated), the “activity increase (luciferase signal)” value was 37.1%. Turning to `CN1CCN(C(c2ccc(Br)cc2)c2cc(Cl)c3cccnc3c2O)CC1` (configuration not stated), the “activity increase (luciferase signal)” value is 97.6%.

On to `COc1ccc2noc3c2c1C(=O)c1ccccc1-3`, for which the “activity increase (luciferase signal)” value is 29.6%. Under `CCN(CC)CCCNc1ccc2ncn3c4ccc(O)cc4c(=O)c1c23` stands -16.4%. On to `CN(C)CCNc1ccc2nnn3c4ccc(O)cc4c(=O)c1c23`, for which the “activity increase (luciferase signal)” value is -11.4%.

In the case of `COc1cc(C)c2sc3ccccc3c(=O)c2c1NCCN(C)C`, the “activity increase (luciferase signal)” value is -86.3%. Under `COc1ccc2sc3cccc(NCCN(C)C)c3c(=O)c2c1` stands 102%; under `COc1ccc(-n2c(C)cc(C(=O)CCl)c2C)cc1`, -1.73%; under `c1ccc2sc(Sc3ncnc4sccc34)nc2c1`, 2.04%. As for `COc1ccc2c(C)nc(Nc3nc(-c4ccccc4)cc(=O)[nH]3)nc2c1`, the figure is -0.912% [at 5 µM]; as for `O=C(NCc1cccs1)C1CC(c2ccc(Cl)c(Cl)c2)=NO1` (configuration not stated), 27.1%; as for `COc1cc(OC)c(C2=NOC(C(=O)NCc3cccs3)C2)cc1Cl` (configuration not stated), 35.5%.

Take `COc1ccc(C2=NOC(C(=O)NCc3ccco3)C2)cc1OC` (configuration not stated): the “activity increase (luciferase signal)” value is 31.1%. Under `CC(=O)c1cccc(NC(=O)CSc2ncc(C(=O)Nc3ccccc3)c(=O)n2C)c1` stands -6.67%.

On to `Cn1c(SCC(=O)c2ccccc2)ncc(C(=O)Nc2ccc(F)cc2)c1=O`, for which the “activity increase (luciferase signal)” value is 99.3%. As for `CCn1cc2nc(SCC(=O)Nc3ccc(OC)cc3OC)n(Cc3ccc(OC)cc3)c(=O)c2n1`, the figure is -4.92%; as for `COc1ccc(CN(C)c2ncnc3sccc23)c(OC)c1OC`, 7.71%; as for `NC(N)=N/N=C/c1ccc2cccc(OCc3ccccc3)c2n1`, 20.1%. Take `O=C(N/N=C/c1cccnc1)c1cc(-c2ccc(Br)cc2)nc2ccccc12`: the “activity increase (luciferase signal)” value is 24.2%. Under `Cc1ccc(/C=N/NC(=O)c2c(C)nc3ccc(Br)cn23)cc1` stands 37.3%. Under `Cc1ccc(/C=N/NC(=O)CCn2nc(C)cc2C)c(C)c1` stands 21.3%; under `Brc1ccc(CSc2ccc3nnc(-c4cccnc4)n3n2)cc1`, -12.3%; under `Cc1ccccc1OCCc1c(C)[nH]c(=S)[nH]c1=O`, 24.5%. As for `CCN1Cc2c(/C=C/c3ccccc3)nc3ccc(OC)cc3c2N(c2cccc(Cl)c2)C1`, the figure is -74.9%. For the compound `O=C(Nc1nc2ccccc2c(=O)s1)c1ccco1`, the “activity increase (luciferase signal)” value is 5.88%. As for `COc1cc2nc(NC(=O)c3ccccc3)sc(=O)c2cc1OC`, the figure is -3.32%. As for `Cc1ccc(C(=O)NC(=C(Cl)Cl)S(=O)(=O)c2ccc(C)cc2)cc1`, the figure is 36%. As for `CC(=O)N(C1=C(Cl)C(=O)c2ccccc2C1=O)C1CCCCC1`, the “activity increase (luciferase signal)” value was -63.8%. With `COc1ccccc1OCC(=O)NNC(=O)c1ccoc1C`, the “activity increase (luciferase signal)” value is 17.5%. With `COc1cc2cc(C(c3nnnn3C(C)(C)C)N3CCc4ccccc4C3)c(=O)[nH]c2cc1OC` (configuration not stated), the “activity increase (luciferase signal)” value was -3.46%. Under `Cc1cc(Nc2cc(Cl)cc(Cl)c2)nc(N)n1` stands 13.1%; under `CC(=O)c1ccc(Oc2cc(C)nc(-n3nc(C)cc3C)n2)cc1`, -4.49%.
